Potency, max response and activity change, positive = activation data for seven compounds are collected here from PubChem BioAssay (Tox21).

Experiment [1] is described as follows: qHTS assay to identify small molecule agonists of the hypoxia (HIF-1) signaling pathway - cell viability counter screen (AID 1224844; calls by dose curve; further: nearly all actives have a fitted effect of over 50% in size). In a few lines:
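Tox21 10K compounds were added to HRE-bla ME-180 cells (0.5% dialyzed FBS) and incubated 17 hrs at 37C; ATP-based CellTiter-Glo luminescence then reported cell viability in the same wells.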
In general terms: In qHTS, concentration-response curves come from the screen itself.

Experiment [2] in a line: qHTS assay to identify small molecule agonists of the hypoxia (HIF-1) signaling pathway (AID 1224846; active means well fitted activation curve with a large enough effect in the signal ratio in the repeat runs, not every such curve was filed as active; the % refers to the signal ratio). In a few lines:
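Steps: seed ME-180 HRE-bla cells (2,000/well, 0.5% dialyzed FBS); incubate 5 hrs at 37C; pin-transfer compounds or DMSO; incubate 17 hrs; add LiveBLAzer B/G substrate CCF4-AM; measure reporter activation by FRET.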

Experiment [3] in a line: qHTS assay to identify small molecule agonists of H2AX - cell viability counter screen (AID 1224847; calls by dose curve; further: nearly all actives have a fitted effect of over 30% in size; further: potency means the concentration at half of the fitted maximal effect). The essentials: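 Cytotoxicity counter screen in wild-type CHO-K1 cells: a 3 hr compound treatment at 37C across 15 concentrations, followed by CellTiter-Glo luminescence to gauge viable cells.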
The nature of experiment [4]: qHTS RealTime-Glo MT Cell Viability Assay in HEK293 cells - 32 hour (AID 1224868). Further: nearly all actives have a fitted effect of over 50% in size. Further: potency means the concentration at half of the fitted maximal effect. In a few lines:
(§1)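 Viability tracked continuously by luminescence as live cells reduce a prosubstrate for NanoLuc; HEK293 cells preincubated 5 h, compound-treated at 37 C, and read at 0, 8, 16, 24, 32 and 40 h.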

Experiment [5] in a line: A CellTox Green Cytotoxicity Assay to monitor cytotoxicity in HEK293 cells - 0 hour (AID 1224869). Further: nearly all actives have a fitted effect of over 50% in size. The essentials: (§2)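 Cytotoxicity was tracked continuously in HEK293 cells by a DNA-binding dye excluded from viable cells. Compounds were transferred in DMSO 5 h after seeding; fluorescence was recorded at intervals up to 40 h.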
A short description of experiment [6]: qHTS RealTime-Glo MT Cell Viability Assay in HepG2 cells - 40 hour (AID 1224870). Further: nearly all actives have a fitted effect of over 50% in size. The essentials: (§3)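 HepG2 cells mixed with RealTime-Glo MT reagents (NanoLuc plus cell-permeant prosubstrate) were seeded at 600 cells/well, incubated 5 h at 37 C/5% CO2, then pinned with compounds in DMSO; nonlytic luminescence tracked viability during 40 h treatment.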
Experiment [7] can be described thus: A CellTox Green Cytotoxicity Assay to monitor cytotoxicity in HEK293 cells - 40 hour (AID 1224871). Further: nearly all actives have a fitted effect of over 45% in size. Further: potency means the concentration at half of the fitted maximal effect. The essentials: as §2
Experiment [8] in a line: qHTS RealTime-Glo MT Cell Viability Assay in HEK293 cells - 16 hour (AID 1224872). The essentials:
as §1

Experiment [9] is described as follows: qHTS RealTime-Glo MT Cell Viability Assay in HepG2 cells - 8 hour (AID 1224873). Further: nearly all actives have a fitted effect of over 55% in size. In a few lines: as §3
Experiment [10] is described as follows: qHTS RealTime-Glo MT Cell Viability Assay in HEK293 cells - 40 hour (AID 1224874). Further: nearly all actives have a fitted effect of over 50% in size. Further: potency means the concentration at half of the fitted maximal effect. The settings on record: RealTime-Glo luminescence; max response: stronger effect = lower value. In a few lines: (§4)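 Nonlytic bioluminescent viability monitoring. HEK293 at 600 cells/well with reagent; 5 h settle; compound transfer by pintool; plates held at 37 C and read at set time points.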

A short description of experiment [11]: A CellTox Green Cytotoxicity Assay to monitor cytotoxicity in HEK293 cells - 24 hour (AID 1224875). Further: nearly all actives have a fitted effect of over 45% in size. Further: potency means the concentration at half of the fitted maximal effect. The essentials:
as §2

Experiment [12] can be described thus: A CellTox Green Cytotoxicity Assay to monitor cytotoxicity in HepG2 cells - 16 hour (AID 1224876). Further: nearly all actives have a fitted effect of over 45% in size. The essentials: (§5)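 Real-time, homogeneous cytotoxicity readout: dead-cell DNA staining by CellTox Green in HepG2 monolayers, fluorescence measured at timed intervals up to 40 h of continuous compound exposure.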
Experiment [13] in a line: qHTS RealTime-Glo MT Cell Viability Assay in HepG2 cells - 32 hour (AID 1224877). Further: nearly all actives have a fitted effect of over 55% in size. In a few lines:
(§6)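 Viability was tracked continuously by NanoLuc luminescence from prosubstrate reduced by living HepG2 cells, at successive time points over 40 h of compound exposure. Cells with reagent were preincubated 5 h at 37 °C before compound addition.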

Experiment [14] is described as follows: A CellTox Green Cytotoxicity Assay to monitor cytotoxicity in HepG2 cells - 24 hour (AID 1224878). Further: nearly all actives have a fitted effect of over 45% in size. The essentials:
as §5

Experiment [15] in a line: A CellTox Green Cytotoxicity Assay to monitor cytotoxicity in HepG2 cells - 40 hour (AID 1224879). Further: nearly all actives have a fitted effect of over 40% in size. Further: potency means the concentration at half of the fitted maximal effect. In a few lines:
as §5

A short description of experiment [16]: qHTS RealTime-Glo MT Cell Viability Assay in HEK293 cells - 0 hour (AID 1224880). The essentials:
as §4

Experiment [17] is described as follows: qHTS RealTime-Glo MT Cell Viability Assay in HepG2 cells - 24 hour (AID 1224867). Further: nearly all actives have a fitted effect of over 50% in size. In a few lines: as §6
Experiment [18] can be described thus: qHTS assay to identify small molecule agonists of the estrogen related receptor (ERR) signaling pathway from Tox21 library (AID 1224849; calls by dose curve; further: nearly all actives have a fitted effect of over 15% in size). Conditions: ERR reporter cell line, ONE-Glo luciferase, 18 h; at 92.4 µM (top of the series) unless noted. In a few lines:
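Agonist signal is luciferase luminescence from an ERR reporter cell line treated 18 h at 37 C with DMSO-dissolved compounds, read 30 min after ONE-Glo addition at room temperature.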

Several values for one entry are separate records, joined by “and”; a condition that tells them apart may be missing. Identical values can stand only once. Results filed as inconclusive are left out. Some structures have more than one record in an assay (separate samples or runs), and their calls can disagree. Activity calls are given as the source filed them. Unless noted, the call rests on the fitted dose curve; in most records, active means well fitted curve in the direction sought with a large enough effect in the repeat runs; inconclusive means weak or mixed curves; inactive means no such curve, though single readings can be large; an effect the other way counts as inactive or inconclusive.
On the % scale 0 is the no-effect control and ±100 the full control effect.

As for `O=C(O)CCCCCCNC1c2ccccc2CCc2ccccc21`, the Potency result in experiment [1], in experiment [2], in experiment [3], in experiment [4], in experiment [5] and in experiment [6] was “inactive” throughout. Besides, the Potency entry in [7], in experiment [8], in [9], in experiment [11], in experiment [12] and in experiment [13] was “inactive” in each case. Further, the Potency result in experiment [14], in [15] and in experiment [16] was “inactive” throughout. Besides, the max response in experiment [10] is 11.4% (inactive).

For `CC1=C2C[C@H]3[C@@H](CC=C4C[C@@H](O)CC[C@@]43C)[C@@H]2CC[C@]12O[C@@H]1C[C@H](C)CN[C@H]1[C@H]2C`, the Potency result in experiment [1], in [2], in [17], in experiment [5], in experiment [6] and in experiment [9] was “inactive” throughout. Besides, the Potency result in experiment [13] and in [16] was “inactive” each time. For the same compound, the Potency in experiment [4] was 16.9 µM (active); in experiment [10], 16.9 µM (active); in experiment [15], 26.8 µM (active).

In the case of `CC(Cl)CCl` (stereo not given), the Potency result in experiment [1], in experiment [2], in experiment [3], in experiment [17], in [4] and in [5] was “inactive” in each case. In addition, the Potency result in experiment [6], in [7], in experiment [8], in experiment [9], in experiment [11] and in [12] was “inactive” each time. The Potency result in experiment [15] and in experiment [16] was “inactive” throughout. Further, the max response in [10] was -4.79% (inactive).

Take `Nc1cc(Cl)ccc1Cl`: the Potency result in [1], in [2], in experiment [3], in experiment [17], in experiment [4] and in experiment [5] was “inactive” each time. The Potency entry in [6], in experiment [7], in experiment [8], in experiment [9], in [12] and in experiment [13] was “inactive” in each case. The Potency result in experiment [15] and in [16] was “inactive” in each case. Moreover, the activity change, positive = activation in experiment [18] was -0.0267% (inactive). In experiment [10], the max response is 22.7% (inactive).

As to `c1ccc(N=NNc2ccccc2)cc1`, the Potency result in experiment [1], in experiment [2], in experiment [4], in experiment [5], in experiment [6] and in experiment [8] was “inactive” throughout. For the same compound, the Potency entry in [13] is “inactive”. Further, the Potency was 92.9 µM (active) and 101 µM (active) in experiment [3]; 45.2 µM (active) and 43.6 µM (active) in experiment [7]; 50.7 µM (active) in [11]; 49 µM (active) in [15]. Besides, in experiment [18], the activity change, positive = activation was 51.9% (active) and 0.0484% (inactive). Further, the max response in experiment [10] was -3.75% (inactive).

`C#CCC1=C(C)C(OC(=O)C2C(C=C(C)C)C2(C)C)CC1=O` (stereo not given): the Potency result in experiment [1], in experiment [2], in [17], in experiment [6], in [7] and in [9] was “inactive” throughout. In addition, the Potency result in experiment [11], in experiment [12], in experiment [13], in experiment [14] and in [15] was “inactive” throughout. The activity change, positive = activation in [18] is -46% (inactive).

As for `[O]=[Cr][O][Cr]=[O]`, the Potency result in [1], in experiment [2], in experiment [3], in experiment [17], in [4] and in experiment [5] was “inactive” throughout. The Potency result in [6], in [7], in experiment [8], in [9], in [11] and in [12] was “inactive” throughout. Besides, the Potency entry in experiment [13], in experiment [14], in experiment [15] and in experiment [16] was “inactive” in each case. Further, the max response in experiment [10] is 17.9% (inactive).
